# From PubChem BioAssay
# aSyn 5UTR act = Activators via SNCA 5'UTR binding, MLPCN; AID 1814; alpha-synuclein 5'UTR reporter, activators screen; activity score, % (tested at 7.5 µM), hits read low; hit rate 7.1% among 300,000; in the data active = activity score below about -60%
# Active calls of the source: *. The list is a sample of the results.
SMILES,aSyn 5UTR act
COc1ccc(-c2nn(-c3ccccc3)cc2C#N)cc1,-126*
C/C(=N\NC(=O)c1ccc2c(c1)OCO2)c1ccc(O)cc1,-64*
COc1ccccc1NC(=O)Nc1ccc(CC#N)cc1,-115*
O=[N+]([O-])c1nn(-c2ccccc2)n(O)c1=NC1CCN(Cc2ccccc2)CC1,76
CN(C)CCNc1ncnc2c1cnn2-c1ccc(Cl)cc1,-93*
O=C(Nc1cc2c(cc1Cl)OCCCO2)c1ccc(F)cc1,-90*
COc1ccc(CN=C2NN=C(c3ccccc3)CS2)cc1,-114*
CCOC(=O)c1ccc(-c2ccc(/C=N/NC(=O)CN(c3ccccc3Cl)S(C)(=O)=O)o2)cc1,-153*
Cc1cccc(NC(=O)/C=C/c2ccc(Cl)cc2)n1,-158*
CC(C)c1cc2cc3ccc(=O)oc3cc2o1,-96*
CNc1sc(C(=O)c2ccccc2F)c(N)c1-c1nc2ccccc2s1,-84*
O=C(/C=C/c1ccc2ccccc2n1)c1cc(Cl)ccc1O,-69*
CC(=O)Nc1ccc(C2CC(c3ccc(Cl)cc3)=NN2c2ccccc2)cc1 (stereo not given),-79*
O=c1cc(-c2ccccc2)nc2cc(-c3ccc(F)cc3)[nH]n12,-109*
COc1cc2[nH]c(C(=O)Nc3ccc(F)cc3)cc2c(OC)c1OC,-229*
CCOc1cccc(C(=O)NC2CCCCC2)c1,-67*
CCOC(=O)c1ccc(NC(=O)N2CCCCC2)cc1,-92*
Cc1cc(N2CCN(Cc3cn(C)nc3-c3ccccc3F)CC2)cc(C)n1,91
CSc1nsc(SCC(=O)Nc2nc3ccccc3s2)n1,-71*
O=C(CC1=NCCNC(c2ccccc2)C1)c1ccccc1O (stereo not given),-145*
COc1cc(NC(=O)Cn2ncc(Cl)c(Cl)c2=O)c(C)cc1[N+](=O)[O-],121
CC(=O)Nc1ccc(N=Nc2ccccc2)cc1,-179*
CCCCCOc1ccc(Br)cc1/C(C)=N/NC1=NCCN1,88
CN(C)S(=O)(=O)c1ccc(NC(=O)c2cc3ccccc3o2)cc1,-110*
O=C(Nc1ccc(Nc2ccccc2)cc1)Nc1ccccc1Cl,-227*
SMILES,aSyn 5UTR act
COC(=O)Nc1nc(-c2ccccc2)c(C(=O)c2ccc(Cl)cc2)s1,94
COc1ccc(NC(=O)c2cc3ccccc3cc2OC)cc1OC,-70*
O=C(Nc1ccccc1)c1ccc(-c2ccc(Br)cc2)o1,-93*
O=C(/C=C/c1ccccc1O)c1ccc(Cl)cc1,-189*
COc1ccc(C(=O)NNC(=S)NC(=O)C(C)(C)C)cc1,60
Cc1cccc(C(=O)Nc2ccc3c(c2)ncn3C)c1,-112*
CCOc1ccc(C(=O)COC(=O)c2cc([N+](=O)[O-])ccc2N2CCOCC2)cc1,-115*
COc1ccccc1/C=N/NC(=Nc1ccc(C)cc1)c1nc2ccccc2s1,-99*
COc1ccc(-c2cnn3c4c(c(C)nc23)CCN4C(C)C)cc1OC,-70*
O=C(NC1=NCCS1)C12CC3CC(C1)CC(C(=O)NC1=NCCS1)(C3)C2,-71*
Cc1nc(C)c(-c2ccc(SCc3ccccc3F)nn2)s1,-151*
Cc1ccc(Nc2nc(CSc3nnc(-c4ccc(F)cc4)n3C)cs2)cc1,-144*
O=C(CCc1ccccc1)Nc1ccc(NC(=O)c2ccco2)nc1,-71*
Cc1cccnc1CN1CCN(C(=O)CCc2nnc(CCc3ccccc3)o2)CC1,-72*
O=C(/C=C\c1ccc(-c2ccccc2)o1)c1ccccc1,-62*
O=C(/C(C=Nc1ccc(Br)cc1)=C(/O)c1ccco1)C(F)(F)F,-175*
O=c1c2ccccc2oc2ccc(-c3ccc4[nH]ccc4c3)cc12,-154*
Cc1ccc(C=Nc2ccccc2C(N)=O)o1,-154*
O=C(NC1CCCCCC1)c1cc2ccccc2oc1=O,-139*
CC(=O)n1c2c(c3ccccc31)OC(N)=C(C#N)C2c1ccc(C(C)C)cc1 (stereo not given),-118*
Cc1ccccc1OCc1nc(-c2ccc(NC(=O)c3cccs3)cc2)no1,-277*
O=C(Nc1ccccc1)C1COc2ccccc2O1 (stereo not given),-82*
Cc1ccc(Cn2nc(-c3ccccc3)nc2-c2ccccc2)cc1,-154*
Cc1ccc(Nc2nc(=O)c3cccnc3s2)cc1,-228*
Cc1ccc(C(=O)Nc2ncccc2S(=O)(=O)c2ccccc2)cc1,-154*
SMILES,aSyn 5UTR act
C=CCn1c(SCC(=O)c2[nH]c(C)c(C(=O)OC)c2C)nc2scc(-c3ccc(OC)c(OC)c3)c2c1=O,61
COc1cccc(OCc2cc(C(=O)NC3CCOCC3)no2)c1,-139*
Cc1ccc(NC(=O)c2c(C)nn(-c3ccccc3)c2Cl)cc1,-81*
COc1cc(C(=O)N/N=C/c2ccc3c(c2)c2ccccc2n3C)ccc1O,-117*
Clc1cccc(-c2nc(-c3ccccn3)no2)c1,93
COCCNC(=O)c1ccc2c3n(nc2c1)-c1ccc(C)cc1CO3,-151*
CNc1ccccc(-c2ccc3ccccc3n2)c1=O,-140*
COc1cc(/C=C(\C#N)C(=O)N2CCOCC2)ccc1OCc1ccccc1,-120*
COc1ccc(CCC(=O)NCCOc2ccccc2Cl)cc1,-92*
Cc1ccc2nc(-c3ccc(NC(=O)CSCC(=O)O)cc3)sc2c1,-197*
Cc1c(C(=O)O)cccc1-c1ccc(/C=N/n2cnnc2)o1,-79*
Cc1cc(-c2ccco2)c(C#N)c2nc3ccccc3n12,-100*
